Laboratory results: ChEMBL document CHEMBL4513216, “Probing the Open Global Health Chemical Diversity Library for Multistage-Active Starting Points for Next-Generation Antimalarials” (ACS Infect Dis, 2020)
The campaign covered roughly 69,000 compounds. About 8,600 (12%) showed an effect of 50% or more. Many of the other results were omitted from the sample, so strong results are more common in it than they were.

system: Plasmodium berghei; assay: Screen against P. berghei liver stage (PbLuc), transformed with Luciferase, at 10uM; format: functional, HepG2; settings: tested at 10 uM

SMILES | INHIBITION
Cc1nn(C)c(C)c1C1CCCN1Cc1nc(N)c2ccccc2n1 (configuration not stated) | 23.4%
c1ccc(CCNCC2Cn3nncc3CO2)cc1 (configuration not stated) | 33%
CCSc1nc2ccccc2c(=O)n1OCC(=O)OC | 60.8%
Cn1cnc2c(-c3cccnc3)nc(C3CCNCC3)cc21 | 48.4%
Cc1nc(CN(C)CC2CCCN(CCc3ccc(Cl)cc3)C2)n(C)n1 (configuration not stated) | 39.3%
CC(C)OCCCNC(=O)CS(=O)(=O)Cc1ccc(Cl)cc1 | 9.64%
CN(CCn1ccnc1-c1ccccn1)S(C)(=O)=O | -36%
CCn1cnnc1CNC(=O)N1CCC(CN2CCOCC2)CC1 | -11.4%
COCC1COCCC12CCN(C(=O)COc1ccccc1C)CC2 (configuration not stated) | 0.542%
Cc1ccc(CN2CCN(c3cncc(N(C)C)n3)CC2=O)cc1C | 56.3%
c1cncc(COc2ccccc2CNC2CCc3ncnn3C2)c1 (configuration not stated) | -4.823%
O=C(Cc1ccccn1)N1CCN2C[C@H](Oc3cncnc3)C[C@H]2C1 | 67.2%
COc1ccc(C(=O)C2CCCN(Cc3cc(C)n[nH]3)C2)c(OC)c1 (configuration not stated) | 68.5%
COCCN1CCN(CCS(C)(=O)=O)CC1C (configuration not stated) | -73.1%
O=C(NC1CCC(O)CC1)c1ccc2nc(-c3ccc(F)cc3)cn2c1 (configuration not stated) | 35.5%
CC(C)n1cc(C(=O)NCC(CO)Cc2cccs2)cn1 (configuration not stated) | 5.78%
CCn1ccnc1CN1CCCN(C(=O)c2cc[nH]n2)CC1 | -18.45%
O=C(c1ccccn1)N1CCc2c(nc(-c3ccncc3)[nH]c2=O)C1 | -12.1%
Cn1nccc1-c1ncc2c(c1C(=O)O)CCN(Cc1ccccc1)C2 | 58.7%
Cn1ccc(C(=O)NCc2ccc(N3CCCCCC3)nc2)cc1=O | 17.4%
CC(C)c1cc(NC(=O)CNC2CCCN(c3cccnn3)C2)on1 (configuration not stated) | 42.9%
Cc1nc(C)n(CC2CCCN(Cc3cccc(C(N)=O)c3)C2)n1 (configuration not stated) | -43.5%
O=C(NC[C@H]1OC[C@@H](NC2CCCCC2)[C@@H]1O)Nc1ccccc1 | 26%
CC(C)c1noc(OCC(=O)N2CCCCC2C)n1 (configuration not stated) | -24.9%
CCC(C)NC(=O)c1cc(S(=O)(=O)N(C)C)c(C)s1 (configuration not stated) | 19.5%
CC(C)(CNCc1ccc(OCc2cscn2)cc1)C(N)=O | -47%

SMILES | INHIBITION
CCOc1ccc(C(F)(F)F)cc1NCc1nc(C)c(C)o1 | 65.6%
CCc1cc(NC2CCC(N)CC2)n2nc(C)c(C)c2n1 (configuration not stated) | 14.1%
O=C(c1ccccn1)N1CCOC2(COCCN(Cc3cc[nH]n3)C2)C1 (configuration not stated) | -95.7%
CCN1CCCCC1C(=O)N1CCc2onc(-c3ccc(Cl)cc3)c2C1 (configuration not stated) | 20.2%
Cc1ccc(CN2CC[C@H]3OCC[C@@]3(COCC(=O)N(C)C)C2)s1 | 54.8%
Cc1cc(NC(=O)CN2CCOC(Cn3nc(C)cc3C)C2)n(C)n1 (configuration not stated) | 56%
CN(Cc1csc(-c2cccs2)n1)Cc1cccnc1N | 55.9%
Cc1occc1C(=O)N1CCC2(CC1)CN(Cc1nccs1)CCO2 | 30.3%
CNc1nc(CNC(=O)Nc2cc(Cl)ccc2F)cs1 | -41.85%
Nc1nc(CCCNC(=O)c2ccc(C3CCCNC3)cc2)cs1 (configuration not stated) | -3.58%
O=C(NS(=O)(=O)c1c(Cl)cccc1Cl)c1cccc2c1OCCO2 | 12.3%
O=C(C1CC1)N1CCC2(CC1)CNCCO2 | 51.2%
COCc1ccc(CNc2cnn(C(C)(C)C)c(=O)c2Cl)cc1 | 54.7%
CNC(=O)c1sc2ccccc2c1CC1CCCCN1Cc1ncc[nH]1 (configuration not stated) | 42.2%
CC(C(=O)NCc1ccc(N2CCN(C)CC2)nc1)n1cccn1 (configuration not stated) | 2.243%
Cc1nn(C)cc1S(=O)(=O)N(C)[C@@H]1CCC[C@@H](n2ccnc2)[C@@H]1O | 23%
CC(C)(C)c1cc(CN2C[C@@H]3CC[C@H]2CN(Cc2ccccn2)C3)n[nH]1 | -2.73%
CCN(CC)CCn1c(=O)oc2ccccc21 | -5.1%
CCSc1ncc(CN2CCN(c3ccc(C#N)cc3)C(=O)C2)cn1 | 3.73%
CCCc1cncnc1N1CCCC2(CCC(=O)N(C3CCCC3)C2)C1 (configuration not stated) | 32.4%
CCOC(C)c1nccn1Cc1c(C)noc1C (configuration not stated) | 3.19%
CC(C)CCn1ccc(NC(=O)N2CCCC2C(C)(C)O)n1 (configuration not stated) | 29.9%
Cc1nc(C)n(CC2CN(CC(=O)Nc3cccnc3)CCO2)n1 (configuration not stated) | -13.2%
O=C(CCN1CCc2[nH]nc(C(F)(F)F)c2C1)Nc1ccccc1 | 61.1%
CCc1cnc(CNc2cccc3c2CCN(S(=O)(=O)CC)C3)o1 | 39.6%
Nc1ncccc1C(=O)NCc1cccc(Cl)c1 | 69.8%

SMILES | INHIBITION
CC(=O)Cn1ncc(N2CCOCC2)cc1=O | -10.5%
Cc1ccc(C(O)CNC(=O)Nc2cc(C)nn2C)cc1 (configuration not stated) | -11.735%
COc1ccc(C(=O)CCC(=O)NCc2c(C)noc2C)cc1F | 64.1%
CN1CC(=O)N(c2cccc(F)c2)CC12CCN(Cc1ccsc1)C2 (configuration not stated) | 23.6%
Cc1cc(C2CCCN2C(=O)NCc2c(C)cc(C)[nH]c2=O)on1 (configuration not stated) | 36.1%
CN1C(=O)CC2(CCN(S(=O)(=O)N(C)C)CC2)c2ccccc21 | 27.5%
CN(CC(=O)Nc1nncs1)CC1CCCN1c1cccnn1 (configuration not stated) | 3.77%
O=C(O)Cn1ccc2c(Cl)cccc21 | 19.3%
CCNc1ncc(C(=O)N2CCc3c(nc(C)nc3N(C)C)C2)cn1 | 36.7%
COCCN1CCC2(CC1)CC(COC)N(c1ncccn1)C2 (configuration not stated) | 23.5%
NC(=O)CN1CCC(OCc2ccc(Cl)c(Cl)c2)CC1 | 33.1%
c1csc(CN2CCCN(c3ncnc4[nH]ccc34)CC2)c1 | 38.4%
Cc1csc(C(=O)N2CCC(O)(CN3CCc4ccccc4C3)C2)c1 (configuration not stated) | 76.8%
COc1ccc2c(c1)CCCN(CC(=O)NCC1CCCO1)C2 (configuration not stated) | 39.6%
CC(Nc1nc(-c2ccncc2)nc2c1CCNC2)c1ccccc1 (configuration not stated) | 46.3%
c1ccc(CN2CCCC2)c(CNc2cncc3nnnn23)c1 | -14.3%
c1ccc(Oc2nccc3occc23)c(CN2CCCCC2)c1 | 48.8%
O=C(NCC1CC1)C1CSCN1S(=O)(=O)c1cc(F)cc(F)c1 (configuration not stated) | 27.7%
CC(C)=CCC1(C(=O)O)CCCN(CCC(=O)NC2CC2)C1 (configuration not stated) | 61.8%
CNc1nc(CNC(=O)Nc2cccc(OC)c2)cs1 | 23.5%
CN(C)CC(=O)N1CCC2(CC1)COC(COc1ccccn1)C2 (configuration not stated) | 35.3%
COc1ccc(C(=O)N2CCOCC2c2[nH]ncc2C)cc1F (configuration not stated) | 3.75%
O=C(O)CCc1cc2n(n1)CCN(Cc1cnc(N3CCCC3)nc1)C2 | 7.43%
COc1ccc(-c2noc(-c3ccc(N4CCC[C@H]4CO)nc3)n2)cc1 | 84.8%
CC(C)N(C)Cc1nnn2c1CN(Cc1cccnc1)CCC2 | -50.9%
CCOCC(=O)NCCC(O)c1ccoc1 (configuration not stated) | 31.3%

SMILES | INHIBITION
CCCc1nnc(N2CC[C@@](O)(C3CCOCC3)[C@H](C)C2)s1 | 60.3%
CCn1nc(C)c(NC(=O)CCn2ncc3cc(C)ccc32)c1C | 50.7%
O=C(COc1ccccc1)N1CCCC1c1ccc[nH]1 (configuration not stated) | -23.3%
Cc1cc(C)n(CCN2CCC(N(C)Cc3noc(C4CC4)n3)C2)n1 (configuration not stated) | 68.5%
FC(F)(F)C1CN(Cc2cccc(-c3ccccn3)c2)CCO1 (configuration not stated) | 4.93%
CCOCCCn1c(NC(=O)c2cnc(C)cn2)nc2ccccc21 | -96.9%
CN(C(=O)NCc1nccn1Cc1ccccc1)C1CC1 | 46.4%
Cc1ccc(=O)n(CC2(O)CCN(Cc3cnn(C)c3)CC2)n1 | -3.31%
CC(C)N[C@@H]1CO[C@H](CNC(=O)c2ccccc2)[C@H]1O | -6.23%
CC(=O)N1CCC2(C1)c1ccccc1S(=O)(=O)N2Cc1ccccc1 (configuration not stated) | 6.72%
Cc1nc(CN2C(=O)COC3(CCN(Cc4ccco4)CC3)C2C)cs1 (configuration not stated) | -4.86%
O=C(NC1CCC(O)CC1)c1ccc2nc(-c3ccccc3)cn2c1 (configuration not stated) | -25.1%
COc1cccc(CC(=O)N2CCCC(n3nc(C)cc3C)C2)c1 (configuration not stated) | 5.03%
O=C(CCC(=O)Nc1nnc(C(F)(F)F)s1)NCC1CCCO1 (configuration not stated) | 0.207%
CC(C)COc1cncc(N(C)C2CCN(c3ncccn3)CC2)n1 | 21.2%
COc1ccc(C(CNC(=O)Nc2cc(C)nn2C)N(C)C)cc1 (configuration not stated) | 9.383%
COc1ccc(-c2nccn2CC(O)CN2CCCC2)c(F)c1 (configuration not stated) | 61.5%
Cc1cc(C)c(C(=O)NC(c2nnc3n2CCNCC3)C(C)C)c(C)c1 (configuration not stated) | 37.7%
c1ccc(Cc2noc(CN3CCOC(Cn4cccn4)C3)n2)cc1 (configuration not stated) | 24%
CCn1nc(C)c2c1cnn2CCNS(=O)(=O)Cc1ccccc1 | 47.4%
CNc1cc(N2CCCC2CNCc2cccs2)ncn1 (configuration not stated) | 36.8%
COc1ccc(Cn2c(C3CCNCC3)cc3cccnc32)cc1 | 36.8%
C[C@]1(O)CN(Cc2cscn2)CC[C@@H]1Oc1cccc(F)c1 | 38.2%
O=C1CC(N(C(=O)COc2ccc(F)cc2F)C2CC2)C(=O)N1 (configuration not stated) | 0.472%
